Measurements as given in PubChem BioAssay AID1159580 (chemical genetic matrix, 2015).
About 2,000 (36%) of roughly 5,500 compounds were called active. About 18% were inconclusive and are not listed. Cut-off read from the data, not from the text of the source: active = normalized growth mostly below about 0.91 (no sharp cut-off); inconclusive = no clear call, values can overlap the other calls; inactive = mostly above about 0.92. Some of the results follow.

Experiment: chemical genetic growth profiling, strain panel (AID 1159580);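 note: tested at 20 µM; growth read once vehicle control cultures reached saturation at 30 °C; 1 = growth at the plate median or of vehicle wells; lower values mean less growth of the strain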
Conditions: growth OD

Measured: normalized growth

OC(c1cc(C(F)(F)F)nc2c(C(F)(F)F)cccc12)C1CCCCN1 (stereo not drawn)
inactive: S. cerevisiae deletion strains, locus YJR066W, strain TOR1, hits give low values 0.936 | S. cerevisiae deletion strains, locus YJR075W, strain HOC1, hits give low values 0.978 | S. cerevisiae deletion strains, locus YKL009W, strain mrt4, hits give low values 0.987 | S. cerevisiae deletion strains, locus YKL068W, hits give low values 0.99 | S. cerevisiae deletion strains, locus YKL085W, strain MDH1 (second series), hits give low values 0.989 | S. cerevisiae deletion strains, locus YKL085W, strain MDH1, hits give low values 0.989 | S. cerevisiae deletion strains, locus YKL160W, strain elf1, hits give low values 0.99 | S. cerevisiae deletion strains, locus YKL190W, strain CNB1, hits give low values 0.99 | S. cerevisiae deletion strains, locus YKR001C, strain vps1, hits give low values 1 | S. cerevisiae deletion strains, locus YKR026C, strain gcn3, hits give low values 1.01 | S. cerevisiae deletion strains, locus YKR091W, strain srl3, hits give low values 1 | S. cerevisiae deletion strains, locus YLL001W, strain dnm1, hits give low values 1 | S. cerevisiae deletion strains, locus YLL026W, hits give low values 1.01 | S. cerevisiae deletion strains, locus YLL041C, strain sdh2, hits give low values 1.02 | S. cerevisiae deletion strains, locus YLR027C, strain aat2, hits give low values 0.996 | S. cerevisiae deletion strains, locus YLR039C, strain RIC1, hits give low values 1.12 | S. cerevisiae deletion strains, locus YLR058C, strain SHM2, hits give low values 0.991 | S. cerevisiae deletion strains, locus YLR102C, strain apc9, hits give low values 0.991 | S. cerevisiae deletion strains, locus YLR113W, strain HOG1, hits give low values 0.93 | S. cerevisiae deletion strains, locus YLR221C, strain rsa3, hits give low values 1.02 | S. cerevisiae deletion strains, locus YLR258W, strain gsy2, hits give low values 1.01 | S. cerevisiae deletion strains, locus YLR262C, strain YPT6 (second series), hits give low values 1.11 | S. cerevisiae deletion strains, locus YLR262C, strain YPT6, hits give low values 1.15 | S. cerevisiae deletion strains, locus YLR268W, strain sec22, hits give low values 0.975 | S. cerevisiae deletion strains, locus YLR320W, strain mms22, hits give low values 1.01 | S. cerevisiae deletion strains, locus YLR330W, strain CHS5, hits give low values 0.992 | S. cerevisiae deletion strains, locus YLR342W, strain FKS1 (second series), hits give low values 0.962 | S. cerevisiae deletion strains, locus YLR342W, strain FKS1, hits give low values 1.01 | S. cerevisiae deletion strains, locus YLR357W, strain rsc2, hits give low values 1.09 | S. cerevisiae deletion strains, locus YLR370C, strain arc18, hits give low values 1 | S. cerevisiae deletion strains, locus YLR371W, strain rom2, hits give low values 0.988 | S. cerevisiae deletion strains, locus YLR384C, strain iki3, hits give low values 1.01 | S. cerevisiae deletion strains, locus YLR418C, strain cdc73, hits give low values 0.931 | S. cerevisiae deletion strains, locus YML016C, strain PPZ1, hits give low values 0.989 | S. cerevisiae deletion strains, locus YML032C, strain rad52, hits give low values 0.978 | S. cerevisiae deletion strains, locus YML120C, strain ndi1, hits give low values 1 | S. cerevisiae deletion strains, locus YML124C, strain tub3, hits give low values 0.99 | S. cerevisiae deletion strains, locus YMR058W, strain fet3, hits give low values 0.997 | S. cerevisiae deletion strains, locus YMR078C, strain ctf18, hits give low values 0.994 | S. cerevisiae deletion strains, locus YMR125W, strain sto1, hits give low values 1 | S. cerevisiae deletion strains, locus YMR129W, hits give low values 0.997 | S. cerevisiae deletion strains, locus YMR205C, strain PFK2, hits give low values 1.01 | S. cerevisiae deletion strains, locus YMR223W, strain ubp8, hits give low values 0.973 | S. cerevisiae deletion strains, locus YMR231W, strain pep5, hits give low values 1.01 | S. cerevisiae deletion strains, locus YMR307W, strain GAS1, hits give low values 0.869 | S. cerevisiae deletion strains, locus YNL067W, strain RPL9B, hits give low values 0.981 | S. cerevisiae deletion strains, locus YNL071W, strain lat1, hits give low values 1.02 | S. cerevisiae deletion strains, locus YNL183C, strain NPR1, hits give low values 0.93 | S. cerevisiae deletion strains, locus YNL209W, strain ssb2, hits give low values 0.996 | S. cerevisiae deletion strains, locus YNL233W, strain BNI4, hits give low values 0.959 | S. cerevisiae deletion strains, locus YNL248C, strain rpa49, hits give low values 0.999 | S. cerevisiae deletion strains, locus YNL250W, strain rad50, hits give low values 0.986 | S. cerevisiae deletion strains, locus YNL271C, strain bni1, hits give low values 0.985 | S. cerevisiae deletion strains, locus YNL298W, strain CLA4, hits give low values 0.995 | S. cerevisiae deletion strains, locus YNL307C, strain MCK1, hits give low values 0.992 | S. cerevisiae deletion strains, locus YNL322C, strain KRE1 (second series), hits give low values 0.988 | S. cerevisiae deletion strains, locus YNL322C, strain KRE1, hits give low values 0.987 | S. cerevisiae deletion strains, locus YNR049C, strain mso1, hits give low values 1.01 | S. cerevisiae deletion strains, locus YNR052C, strain pop2, hits give low values 0.99 | S. cerevisiae deletion strains, locus YOL006C, strain TOP1, hits give low values 0.993 | S. cerevisiae deletion strains, locus YOL012C, strain htz1 0.986 | S. cerevisiae deletion strains, locus YOL147C, strain pex11, hits give low values 1.01 | S. cerevisiae deletion strains, locus YOR001W, strain rrp6, hits give low values 0.999 | S. cerevisiae deletion strains, locus YOR061W, strain CKA2, hits give low values 0.991 | S. cerevisiae deletion strains, locus YOR069W, strain VPS5, hits give low values 0.997 | S. cerevisiae deletion strains, locus YOR070C, strain gyp1, hits give low values 1.01 | S. cerevisiae deletion strains, locus YOR080W, strain dia2, hits give low values 1.02 | S. cerevisiae deletion strains, locus YOR083W, strain WHI5, hits give low values 1.03 | S. cerevisiae deletion strains, locus YOR106W, strain vam3, hits give low values 1.02 | S. cerevisiae deletion strains, locus YOR136W, strain idh2, hits give low values 0.988 | S. cerevisiae deletion strains, locus YOR144C, strain elg1, hits give low values 0.991 | S. cerevisiae deletion strains, locus YOR184W, strain ser1, hits give low values 0.997 | S. cerevisiae deletion strains, locus YOR231W, strain MKK1, hits give low values 0.959 | S. cerevisiae deletion strains, locus YOR265W, strain rbl2, hits give low values 1 | S. cerevisiae deletion strains, locus YOR270C, strain vph1, hits give low values 1.04 | S. cerevisiae deletion strains, locus YOR290C, strain snf2, hits give low values 0.991 | S. cerevisiae deletion strains, locus YOR316C, strain cot1, hits give low values 0.994 | S. cerevisiae deletion strains, locus YPL051W, strain arl3, hits give low values 1.01 | S. cerevisiae deletion strains, locus YPL078C, strain atp4, hits give low values 1 | S. cerevisiae deletion strains, locus YPL106C, strain sse1, hits give low values 0.999 | S. cerevisiae deletion strains, locus YPL240C, strain hsp82, hits give low values 1 | S. cerevisiae deletion strains, locus YPL256C, strain CLN2, hits give low values 0.946 | S. cerevisiae deletion strains, locus YPR119W, strain clb2, hits give low values 0.99 | S. cerevisiae deletion strains, locus YPR141C, strain kar3, hits give low values 0.988 | S. cerevisiae deletion strains, locus YPR163C, strain tif3, hits give low values 0.999 | S. cerevisiae deletion strains, locus YPR167C, strain met16, hits give low values 0.993 | S. cerevisiae deletion strains, strain wtn01, hits give low values 0.96 | S. cerevisiae strains, strain wild type, hits give low values 0.983
